{"source": "the supplement of paper PMC5641865", "about": "“A screen for kinase inhibitors identifies antimicrobial imidazopyridine aminofurazans as specific inhibitors of the Listeria monocytogenes PASTA kinase PrkA” (The Journal of Biological Chemistry, 2017)", "note": "Where “and” joins values, the source holds several entries; their conditions need not be identical. Identical values can stand only once. ± gives the standard deviation of the averaged measurements.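 Further: End-point A600 read in BHI broth at 37 °C with 2% DMSO, inhibition computed as (1 − OD with compound plus ceftriaxone ÷ OD with ceftriaxone only) × 100.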", "data": [{"system": "Listeria monocytogenes 10403S", "assay": "growth inhibition relative to ceftriaxone-alone control; higher = stronger potentiation of ceftriaxone growth inhibition", "conditions": "10 µM; ceftriaxone 1 ug/ml; 12 h", "values": [{"smiles": "CCS(=O)(=O)c1ccc(OC)c(Nc2ncc(-c3cccc(C(C)=O)c3)o2)c1", "growth inhibition": "7.79 ± 2.2%"}, {"smiles": "CC(=O)Nc1cccc(C#Cc2cncnc2Nc2ccc(OCc3cccc(F)c3)c(Cl)c2)n1", "growth inhibition": "-0.967 ± 4.2%"}, {"smiles": "CO[C@H]1C[C@@H]2CC[C@@H](C)[C@@](O)(O2)C(=O)C(=O)N2CCCC[C@H]2C(=O)O[C@H]([C@H](C)C[C@@H]2CC[C@@H](OC(=O)C(C)(CO)CO)[C@H](OC)C2)CC(=O)[C@H](C)/C=C(\\C)[C@@H](O)[C@@H](OC)C(=O)[C@H](C)C[C@H](C)/C=C/C=C/C=C/1C", "note": "[Temsirolimus (Torisel)]", "growth inhibition": "19.8 ± 59%"}, {"smiles": "CCOc1cc2ncc(C#N)c(Nc3ccc(F)c(Cl)c3)c2cc1NC(=O)/C=C/CN(C)C", "note": "[Pelitinib (EKB-569)]", "growth inhibition": "14.9 ± 10%"}, {"smiles": "COc1cccc(-n2ncc3c(N/N=C/c4ccc(C(=O)NCCN(C)C)cc4)ncnc32)c1", "growth inhibition": "0.231 ± 2.8%"}, {"smiles": "COc1cc(Nc2ncc(F)c(Nc3ccc4c(n3)N(COP(=O)(O)O)C(=O)C(C)(C)O4)n2)cc(OC)c1OC", "note": "[R788 (Fostamatinib)]", "growth inhibition": "12.5 ± 9.9%"}, {"smiles": "Cc1ccc(NC(=O)c2ccnc(N3CCCC3)c2)cc1-c1ccc(C(=O)NCC2CC2)cc1", "growth inhibition": "-0.943 ± 1.3%"}, {"smiles": "COc1ccc2ncn(-c3cc(O[C@H](C)c4ccccc4Cl)c(C(N)=O)s3)c2c1", "growth inhibition": "1.82 ± 0.29%"}, {"smiles": "NS(=O)(=O)c1ccc(Nc2cc(-c3ccc(O)c(F)c3)n[nH]2)cc1", "growth inhibition": "10.1 ± 4.6%"}, {"smiles": "Nc1ncc(-c2cccc(S(N)(=O)=O)c2)c2scc(-c3ccc(F)c(Cl)c3)c12", "growth inhibition": "-7.14 ± 12%"}, {"smiles": "CCOc1cc2ncc(C#N)c(Nc3ccc(OCc4ccccn4)c(Cl)c3)c2cc1NC(=O)/C=C/CN(C)C", "note": "[Neratinib (HKI-272)]", "growth inhibition": "12.3 ± 9.7%"}, {"smiles": "COc1cc2ncnc(Nc3cccc(Br)c3)c2cc1OC", "growth inhibition": "36.1 ± 16%"}, {"smiles": "Fc1cccc(COc2ccc(Nc3ncnc4sc(-c5ccco5)cc34)cc2Cl)c1", "growth inhibition": "6.89 ± 3.7%"}, {"smiles": "Cc1ccc(F)c(NC(=O)Nc2ccc(-c3cccc4[nH]nc(N)c34)cc2)c1", "note": "[Linifanib (ABT-869)]", "growth inhibition": "29.9 ± 19%"}, {"smiles": "CCn1c(-c2nonc2N)nc2c(C#CC(C)(C)O)nc(OC[C@@H](N)c3ccccc3)cc21", "growth inhibition": "71.3 ± 3.1%"}, {"smiles": "c1ccc(Nc2ncc(-c3ccccc3)o2)cc1", "growth inhibition": "2.45 ± 0.39%"}, {"smiles": "CNC(=O)c1cc(-c2ccc(F)cc2)cc(-c2ccc(S(=O)(=O)N3CCCC3)cc2)c1N", "growth inhibition": "-4.95 ± 15%"}, {"smiles": "CO[C@H]1C[C@@H]2CC[C@@H](C)[C@@](O)(O2)C(=O)C(=O)N2CCCC[C@H]2C(=O)O[C@H]([C@H](C)C[C@@H]2CC[C@@H](OCCO)[C@H](OC)C2)CC(=O)[C@H](C)/C=C(\\C)[C@@H](O)[C@@H](OC)C(=O)[C@H](C)C[C@H](C)/C=C/C=C/C=C/1C", "note": "[Everolimus (RAD001)]", "growth inhibition": "27.5 ± 19%"}, {"smiles": "NC(=O)c1cc(-c2ccc(F)cc2)cc(-c2ccncc2)c1N", "growth inhibition": "-1.35 ± 1.1%"}, {"smiles": "Cc1nc(-c2ccccc2)n2nc(NCCCN3CCOCC3)ncc12", "growth inhibition": "0.025 ± 1.1%"}, {"smiles": "OCCn1cc(-c2ccc3c(c2)CC/C3=N\\O)c(-c2ccncc2)n1", "growth inhibition": "83 ± 8.8%"}, {"smiles": "CC[C@@H]1C(=O)N(C)c2cnc(Nc3ccc(C(=O)N[C@H]4CC[C@H](N5CCN(CC6CC6)CC5)CC4)cc3OC)nc2N1C(C)C", "note": "[BI6727 (Volasertib)]", "growth inhibition": "56.9 ± 16%"}, {"smiles": "Fc1ccc(-c2ncn(C3CCNCC3)c2-c2ccnc(Oc3ccccc3)n2)cc1", "growth inhibition": "-4.1 ± 5.5%"}, {"smiles": "CS(=O)(=O)CCN(CC#N)Cc1ccc(-c2ccc3ncnc(Nc4ccc(OCc5cccc(F)c5)c(Cl)c4)c3c2)o1", "growth inhibition": "1.01 ± 5.1%"}, {"smiles": "COCCOc1ccc2c(c1)ncn2-c1ccc2cccc(N3CCC(N)CC3)c2n1", "growth inhibition": "7.08 ± 14%"}, {"smiles": "CN(C)c1ccc(-c2nc3ncc(Cl)c(N4CCN(CC(=O)Nc5nccs5)CC4)c3[nH]2)cc1", "growth inhibition": "15.3 ± 0.56%"}, {"smiles": "COc1cc(N2CCC(N3CCN(C)CC3)CC2)ccc1Nc1ncc(Cl)c(Nc2ccccc2S(=O)(=O)C(C)C)n1", "growth inhibition": "79.1 ± 24%"}, {"smiles": "COc1cc(N2CCN(C(C)C)CC2)ccc1Nc1nc(Nc2cccc(F)c2C(=O)O)c2cc[nH]c2n1", "growth inhibition": "-0.452 ± 1.2%"}, {"smiles": "C[C@@H]1CCN(C(=O)CC#N)C[C@@H]1N(C)c1ncnc2[nH]ccc12", "growth inhibition": "11.4% and 15.6%"}, {"smiles": "COc1cc2c(N3CCN(C(=O)Nc4ccc(OC(C)C)cc4)CC3)ncnc2cc1OCCCN1CCCCC1", "note": "[Tandutinib (MLN518)]", "growth inhibition": "32.3 ± 18%"}, {"smiles": "COc1cc2ncnc(Nc3ccc(F)c(Cl)c3)c2cc1OCCCN1CCOCC1", "note": "[Gefitinib (Iressa)]", "growth inhibition": "31 ± 21%"}, {"smiles": "CCc1cc(Nc2nccc(-c3c(-c4ccc(OC)c(C(=O)Nc5c(F)cccc5F)c4)nc4ccccn34)n2)c(OC)cc1N1CCC(N2CCN(S(C)(=O)=O)CC2)CC1", "growth inhibition": "24.5 ± 8%"}, {"smiles": "CNC(=O)c1ccccc1Nc1nc(Nc2ccc(N3CCOCC3)cc2OC)ncc1Cl", "growth inhibition": "-3.4 ± 13%"}, {"smiles": "Cc1ccc(Nc2ccnc(Nc3cccc(C(N)=O)c3)n2)cc1O", "growth inhibition": "-4.84 ± 3.2%"}, {"smiles": "CN(C)c1cc2c(Nc3ccc4nc(Cc5ccccc5)[nH]c4c3)ncnc2cn1", "growth inhibition": "-14.1 ± 8.1%"}, {"smiles": "Nc1cccc(-c2cc3c(Oc4cccc(O)c4)ncnc3[nH]2)c1", "growth inhibition": "-3.72 ± 8.2%"}, {"smiles": "CC1(C)CC(n2cnc(-c3ccc(F)cc3)c2-c2ccnc(N)n2)CC(C)(C)N1", "growth inhibition": "-11.4 ± 8.9%"}, {"smiles": "COc1cc(Nc2ncc3c(C)nc(-c4cccc(Oc5ccccc5)c4)n3n2)cc(OC)c1OC", "growth inhibition": "-18.3 ± 17%"}, {"smiles": "COc1cccc(-n2nc(C)c3c(N/N=C(\\C)c4ccncc4)ncnc32)c1", "growth inhibition": "-12.5 ± 20%"}]}]}
